USP17 block: human USP17-like deubiquitinase inhibition. purified USP17, Ub-rhodamine cleavage fluorescence, 3 h. inhibition, % at 50 µM. hit rate 6.5% among 47,000. A8MUK1
USP28 inh: blocks human USP28 ubiquitin-rhodamine cleavage; purified USP28, Ub-rhodamine cleavage fluorescence, 30 min; hit rate 3% among 47,000; Q96RU2; inhibition, % at 25 µM
USP30 inh: blocks human USP30 ubiquitin-rhodamine cleavage | Q70CQ3 | purified USP30, Ub-rhodamine cleavage fluorescence | inhibition, % at 25 µM | hit rate 5.3% among 47,000 | AID 1645860
USP10 inh: blocks human USP10 ubiquitin-rhodamine cleavage. purified USP10, Ub-rhodamine fluorescence, 60 min. AID 1645856. hit rate 1.1% among 47,000. Q14694. inhibition, % at 20 µM
USP8 inh: inhibitors of human USP8 deubiquitinase. purified USP8, Ub-rhodamine cleavage fluorescence, 30 min. inhibition, % at 20 µM. hit rate 4.2% among 47,000. AID 1645853
Target sequence (P40818 whole entry, looked up): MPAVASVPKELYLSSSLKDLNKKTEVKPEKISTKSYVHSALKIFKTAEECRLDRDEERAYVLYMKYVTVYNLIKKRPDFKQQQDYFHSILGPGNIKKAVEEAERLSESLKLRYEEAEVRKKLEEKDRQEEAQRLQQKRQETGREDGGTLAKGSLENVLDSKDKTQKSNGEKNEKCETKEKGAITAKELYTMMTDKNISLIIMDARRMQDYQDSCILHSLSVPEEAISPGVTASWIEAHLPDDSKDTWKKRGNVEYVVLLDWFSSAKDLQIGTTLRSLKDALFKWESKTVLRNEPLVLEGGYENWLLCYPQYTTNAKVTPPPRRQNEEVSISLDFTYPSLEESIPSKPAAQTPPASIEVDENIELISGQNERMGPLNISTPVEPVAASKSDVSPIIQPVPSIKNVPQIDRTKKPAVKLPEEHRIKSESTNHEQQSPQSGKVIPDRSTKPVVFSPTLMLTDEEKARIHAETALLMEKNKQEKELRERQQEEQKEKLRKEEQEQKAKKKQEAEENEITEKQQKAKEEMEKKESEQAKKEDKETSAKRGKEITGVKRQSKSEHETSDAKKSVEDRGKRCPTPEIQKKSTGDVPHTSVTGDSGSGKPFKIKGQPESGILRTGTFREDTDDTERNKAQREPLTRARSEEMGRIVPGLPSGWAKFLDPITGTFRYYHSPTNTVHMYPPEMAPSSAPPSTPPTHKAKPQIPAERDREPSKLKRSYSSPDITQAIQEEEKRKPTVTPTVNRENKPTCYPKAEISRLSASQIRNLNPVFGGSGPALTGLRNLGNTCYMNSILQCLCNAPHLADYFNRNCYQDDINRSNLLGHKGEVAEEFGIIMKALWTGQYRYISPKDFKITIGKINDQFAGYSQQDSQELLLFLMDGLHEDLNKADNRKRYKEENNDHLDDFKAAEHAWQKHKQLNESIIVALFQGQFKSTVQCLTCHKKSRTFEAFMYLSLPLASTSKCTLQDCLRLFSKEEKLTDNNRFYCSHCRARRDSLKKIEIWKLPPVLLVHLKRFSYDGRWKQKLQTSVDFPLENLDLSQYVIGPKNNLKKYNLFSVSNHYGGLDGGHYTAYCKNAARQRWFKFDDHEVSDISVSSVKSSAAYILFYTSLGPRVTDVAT
* = called active by the depositor. An excerpt weighted towards active compounds, which were near 13% of everything screened. No stated cut-off is given here; in the data, active means inhibition above about 30%; inactive means the rest.

What do the screens show for `CC(=O)Nc1ccc(N2C(=O)c3cc(-c4ccco4)nn3CC2(C)C(=O)NCc2ccc(F)cc2)cc1` (stereo unspecified)?
USP17 block: -19.9; USP28 inh: 6.9; USP30 inh: -89.7; USP10 inh: -11.2; USP8 inh: 39.3*

Results for N#Cc1c2c(c(-c3ccccc3)n3c1nc1ccccc13)CCC2 ?
USP17 block: 43.1*; USP28 inh: -0.4; USP30 inh: -38.4; USP10 inh: -4.5; USP8 inh: -6.6

Results for COc1ccccc1-n1ccnc(NC(=O)Nc2cccc(F)c2)c1=O ?
USP17 block: 46.4*; USP28 inh: -6.8; USP30 inh: 2.2; USP10 inh: 1.3; USP8 inh: -1.3

How did Cc1[nH]ncc1C(=O)N1CCCC(c2cccc(-n3ccnc3)n2)C1 (stereo unspecified) do in these assays?
USP17 block: -0.6; USP28 inh: 0.1; USP30 inh: 5.3; USP10 inh: 0.8; USP8 inh: 6.1

Results for COc1ccc(CNC(=O)CN2C(=O)CC(c3ccccc3)=Nc3ccccc32)cc1 ?
USP17 block: 82.8*; USP28 inh: -3.0; USP30 inh: 0.3; USP10 inh: 28.3; USP8 inh: 29.2

How did Cc1ccc(S(=O)(=O)N2CCCN(C(=O)c3oc4ccccc4c3C)CC2)cc1 do in these assays?
USP17 block: 21.9; USP28 inh: 22.3; USP30 inh: 33.3*; USP10 inh: 4.2; USP8 inh: 12.4

How did CCn1ncc(-c2ccnc3cc(C(=O)N4CCN(Cc5ccc(F)cc5)CC4)nn23)c1C do in these assays?
USP17 block: 28.0; USP28 inh: 2.0; USP30 inh: -132.2; USP10 inh: -3.7; USP8 inh: 59.8*

How did COc1ccc(Cn2c3c(c(=O)[nH]c2=O)CN(C2CCCC2)CN3)cc1 do in these assays?
USP17 block: 12.9; USP28 inh: -0.5; USP30 inh: 12.9; USP10 inh: 11.4; USP8 inh: 1.4

Results for COc1cc2c(cc1OC)CN(C(=O)C(NC(=O)c1ccccc1)C(C)C)CC2 (stereo unspecified) ?
USP17 block: 19.7; USP28 inh: 2.7; USP30 inh: 4.2; USP10 inh: -2.3; USP8 inh: 53.5*

Results for COCCCn1c(SCCc2ccccc2)nc2cc(OC)c(OC)cc2c1=N ?
USP17 block: 42.8*; USP28 inh: -7.3; USP30 inh: 3.1; USP10 inh: 8.9; USP8 inh: 2.9

Results for O=S1(=O)NC(=NCCc2cccc(F)c2)c2ccccc21 ?
USP17 block: 49.4*; USP28 inh: 6.2; USP30 inh: 33.5*; USP10 inh: 0.6; USP8 inh: 21.8

Results for Nc1ncnc(SCc2ccc(Cl)cc2)n1 ?
USP17 block: 54.0*; USP28 inh: 3.6; USP30 inh: 22.9; USP10 inh: 6.8; USP8 inh: 8.3

Results for CCOc1ccc2nc(C(=O)NCc3ccc4c(c3)OCO4)cn2n1 ?
USP17 block: 31.7*; USP28 inh: 27.9; USP30 inh: 41.2*; USP10 inh: -4.1; USP8 inh: -7.6

Results for COc1ccccc1NC(=O)Nc1ccc2nc(C)[nH]c2c1 ?
USP17 block: -18.3; USP28 inh: -4.8; USP30 inh: -17.0; USP10 inh: -1.4; USP8 inh: -47.7

What do the screens show for `c1ccc2c(-c3nc(C4CC4)no3)nnc(NCCCn3cccn3)c2c1`?
USP17 block: -5.9; USP28 inh: -5.7; USP30 inh: -12.0; USP10 inh: 2.5; USP8 inh: 5.1

Results for Cc1ccc(Cl)cc1NC(=O)CSc1ncnc2c1oc1ccccc12 ?
USP17 block: 31.0*; USP28 inh: 5.4; USP30 inh: 5.2; USP10 inh: 2.3; USP8 inh: 4.1

What do the screens show for `Cc1ccc2cc(-c3noc(C)n3)c(NC(C)c3ccccn3)nc2c1` (stereo unspecified)?
USP17 block: -12.4; USP28 inh: -6.4; USP30 inh: -17.5; USP10 inh: 2.8; USP8 inh: 3.8

What do the screens show for `COCCNc1ncnc2c1oc1nc(CC(C)C)c3c(c12)CCC3`?
USP17 block: -14.5; USP28 inh: 9.8; USP30 inh: 44.0*; USP10 inh: -4.7; USP8 inh: 7.2

Results for O=C(CC1CCCC1)N1CCCC(c2nn(CCOc3ccccc3)c3nccnc23)C1 (stereo unspecified) ?
USP17 block: 14.8; USP28 inh: 18.1; USP30 inh: 23.2; USP10 inh: 5.4; USP8 inh: 12.4

Results for Cc1c(Cl)cccc1NC(=O)Cn1ccc2ccccc2c1=O ?
USP17 block: 71.3*; USP28 inh: -6.8; USP30 inh: -37.3; USP10 inh: -0.7; USP8 inh: 8.1

What do the screens show for `Cc1nc(SCc2cccc(C(=O)O)c2)nc(N2CCOCC2)c1C`?
USP17 block: 12.4; USP28 inh: 8.3; USP30 inh: 6.7; USP10 inh: 0.8; USP8 inh: 21.4

How did CCn1c(=O)c(N2CCC(C(=O)NCc3ccccc3C)CC2)nc2cccnc21 do in these assays?
USP17 block: -3.2; USP28 inh: -8.8; USP30 inh: -1.0; USP10 inh: -3.1; USP8 inh: -14.3

Results for Cc1ccc(Cn2nnc(C(=O)NCc3ccco3)c2-n2cccc2)cc1 ?
USP17 block: 20.5; USP28 inh: 57.5*; USP30 inh: -30.9; USP10 inh: 1.1; USP8 inh: 22.6

What do the screens show for `CN(Cc1cc2ccccc2[nH]c1=O)C(=O)c1ccc(Cl)cc1`?
USP17 block: -1.8; USP28 inh: 5.5; USP30 inh: 3.2; USP10 inh: 0.2; USP8 inh: 1.9

How did O=S(=O)(c1cccc(F)c1)N1CCC(O)(CN2CCOCC2)C1 (stereo unspecified) do in these assays?
USP17 block: 7.7; USP28 inh: 6.1; USP30 inh: 2.5; USP10 inh: 3.4; USP8 inh: 6.1

Results for NC(=O)COc1coc(CN2CCN(c3cccc(Cl)c3)CC2)cc1=O ?
USP17 block: -2.1; USP28 inh: 2.7; USP30 inh: 7.9; USP10 inh: -4.1; USP8 inh: 8.7

Results for COc1ccccc1-c1c(NC(=O)C2CCCCC2)n(C)c2ccccc2c1=O ?
USP17 block: 0.6; USP28 inh: -3.5; USP30 inh: 3.5; USP10 inh: 0.3; USP8 inh: 5.8

Results for Cc1nnc(C(=O)Nc2ccc(C(=O)N3CCN(c4cccc(Cl)c4)CC3)cc2)s1 ?
USP17 block: -26.0; USP28 inh: -10.4; USP30 inh: -12.2; USP10 inh: -6.3; USP8 inh: -71.0

Results for CCc1c(C)nc2c(-c3ccccc3)c(Cc3ccccc3)[nH]n2c1=O ?
USP17 block: 17.3; USP28 inh: 12.1; USP30 inh: 26.5; USP10 inh: 16.3; USP8 inh: 61.6*

How did COc1cccc2cccc(O)c12 do in these assays?
USP17 block: 85.4*; USP28 inh: 11.8; USP30 inh: -58.2; USP10 inh: 2.1; USP8 inh: 23.8
